# From publication PMC4336329 (PLoS ONE, 2015)
# About 14,000 (4.5%) of roughly 310,000 compounds showed an effect of 50% or more. Effects have a minus sign here. Shown is part of a subset that was picked to be rich in strong results.
# Target: human ether-à-go-go-related gene (hERG) potassium channel (human, UniProt Q12809)
# Test: primary screen, population patch clamp on CHO cells stably expressing hERG; higher = less effect of the substance
# 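Note: peak tail current of the secondary pulse compared with the same well before compound.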
# Chain of human ether-à-go-go-related gene (hERG) potassium channel (Q12809 whole entry, looked up): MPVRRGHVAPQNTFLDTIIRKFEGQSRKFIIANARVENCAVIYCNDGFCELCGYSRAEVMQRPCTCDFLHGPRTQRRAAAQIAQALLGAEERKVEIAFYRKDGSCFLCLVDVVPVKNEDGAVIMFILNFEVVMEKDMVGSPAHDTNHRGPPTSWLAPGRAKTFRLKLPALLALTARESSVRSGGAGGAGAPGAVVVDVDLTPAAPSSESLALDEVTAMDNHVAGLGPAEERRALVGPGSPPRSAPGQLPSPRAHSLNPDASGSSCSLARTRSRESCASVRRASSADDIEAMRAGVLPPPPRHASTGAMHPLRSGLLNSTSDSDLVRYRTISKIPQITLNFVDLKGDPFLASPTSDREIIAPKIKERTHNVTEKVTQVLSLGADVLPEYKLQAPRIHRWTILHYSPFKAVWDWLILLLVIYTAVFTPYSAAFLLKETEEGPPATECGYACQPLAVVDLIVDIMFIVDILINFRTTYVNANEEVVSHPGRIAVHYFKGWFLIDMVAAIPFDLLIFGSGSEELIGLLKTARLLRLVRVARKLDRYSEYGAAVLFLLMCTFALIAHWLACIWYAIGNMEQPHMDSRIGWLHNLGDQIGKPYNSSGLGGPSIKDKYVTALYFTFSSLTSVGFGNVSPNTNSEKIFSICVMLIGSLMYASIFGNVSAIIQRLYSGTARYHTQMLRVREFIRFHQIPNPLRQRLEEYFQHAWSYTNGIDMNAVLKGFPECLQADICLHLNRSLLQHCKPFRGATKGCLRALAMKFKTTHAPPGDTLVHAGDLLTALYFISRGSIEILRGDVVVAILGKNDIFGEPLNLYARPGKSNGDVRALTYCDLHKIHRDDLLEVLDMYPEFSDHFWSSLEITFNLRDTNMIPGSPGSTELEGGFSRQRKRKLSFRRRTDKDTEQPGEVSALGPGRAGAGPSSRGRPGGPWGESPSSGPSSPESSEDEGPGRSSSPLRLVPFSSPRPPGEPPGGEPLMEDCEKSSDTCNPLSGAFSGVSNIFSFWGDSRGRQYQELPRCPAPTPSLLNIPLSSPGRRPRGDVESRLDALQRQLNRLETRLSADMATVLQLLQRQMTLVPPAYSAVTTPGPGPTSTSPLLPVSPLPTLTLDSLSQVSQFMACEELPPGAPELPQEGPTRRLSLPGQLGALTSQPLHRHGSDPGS
row,SMILES,"hERG current change (%, negative = inhibition) at 10uM"
1,O=C(c1cc2cc([N+](=O)[O-])ccc2oc1=O)N1CCOCC1,-0.062%
2,COc1ccc(S(=O)(=O)NCC(=O)N(CC(=O)NCc2ccccc2)Cc2ccco2)cc1,-17%
3,O=C(/C(=C(/[O-])c1ccccc1)[n+]1ccccc1)c1ccc([N+](=O)[O-])cc1,6.47%
4,CCOC(=O)c1cccc(NC(=O)c2c(O)[nH]c(=O)[nH]c2=O)c1,-2.88%
5,Brc1ccc(OCCOCCN2CCOCC2)cc1,-9%
6,COc1ccc(C(=O)N2CCCC(CCC(=O)NCc3ccc(F)c(F)c3)C2)cc1F (stereo not drawn),-22.8%
7,Cc1ccc(/C=C2\OC(=O)c3ccccc32)cc1,14.9%
8,Cc1ccc(C)c(-n2c(SCC(=O)Nc3nnc(C)s3)nnc2-c2ccoc2C)c1,5.96%
9,CN(CC(=O)Nc1ccccc1Br)C(=O)CN(C)C1CCCCC1,7.12%
10,O=C1C2C3C=CC(C4CC34)C2C(=O)N1CCc1ccccc1 (stereo not drawn),3.23%
11,CCOC(=O)C1(Cc2ccccc2)CCN(Cc2ccc(COC)o2)CC1,-19.1%
12,COCCCn1c(C(=O)NCCN2CCOCC2)cc2c(=O)n3cccc(C)c3nc21,-9.21%
13,Cc1ccc(-n2ncc3c2CC(C)(C)CC3NC(=O)CCc2ccncc2)cc1 (stereo not drawn),-72.2%
14,CCOC(=O)C(Cc1c(F)cccc1F)(NC(C)=O)C(=O)OCC,8.41%
15,COCc1nnc(NC(=O)CCCOc2ccccc2OC)s1,9.6%
16,Cc1ccnc(SCC(=O)c2ccc(Br)s2)n1,3.59%
17,CC(C)(C)c1cc(CN2CCCCC2)cc(C(C)(C)C)c1O,-50.7%
18,COc1ccccc1N1CCN(CC(O)c2ccccc2)CC1 (stereo not drawn),-8.46%
19,COc1ccc(C2=Nn3c(nnc3-c3cccnc3)SC2)cc1OC,-61.8%
20,COCCN1CCN(C(=O)c2cc(COc3cc(C)ccc3C)on2)CC1,1.06%
21,O=C(NC1CCCCCC1)C1CCN(S(=O)(=O)c2c(Cl)cccc2Cl)CC1,11.6%
22,Cc1ccc(C(C)(C)C)c(OCCCn2ccnc2)c1.O=C(O)C(=O)O,-16.6%
23,Cn1c(SCC(=O)NCc2ccc3c(c2)OCO3)nc2c(c1=O)SCC2,-21%
24,CCN(CC)S(=O)(=O)c1ccc(NCCCn2ccnc2)c([N+](=O)[O-])c1,-57.2%
25,Nn1c(N2CCCCC2)nc2ccccc21,6.16%
26,Cc1cc(NC(=O)CSc2nc3ccccc3c(=O)n2CCCC(=O)NCc2ccccc2)n[nH]1,-8.72%
27,COc1ccc2cc(C(=O)C3CCCN(C(=O)c4cc(=O)n(C)c(=O)n4C)C3)ccc2c1 (stereo not drawn),-38.4%
